Records with an inconclusive call do not appear. Calls of active or inactive are those of the source. Calls come from the whole dose curve; as a rule, active = well fitted curve in the direction sought with a large enough effect; inconclusive = small, poorly fitted or top-dose-only effect, or another doubt; inactive = no such curve, though single readings can be large; an effect the other way counts as inactive or inconclusive.
What was measured:
[1] = MultiTox-Fluor Cytotoxicity Assay - LYMP1-003 - Dead Cells (AID 961); note: nearly all actives have a fitted effect of over 70% in size
How it was run: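 LYMP1-003 human lymphoblastoid cells (2500/well) exposed to compound 16 h at 37 C in complete medium; dead-cell protease read with bis-AAF-R110 fluorescence (Ex/Em 485/520) after 60 min at room temperature. Normalized to DMSO and 15 uM tetraoctylammonium bromide; AC50 from Hill fit.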

[2] = MultiTox-Fluor Cytotoxicity Assay - LYMP1-003 - Live Cells (AID 962);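 note: cytotoxic hits lower the live-cell protease signal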
How it was run: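 LYMP1-003 lymphoblastoid cells, 2500/well in complete medium, treated 16 h at 37 C; live-cell protease cleavage of GF-AFC read by fluorescence (Ex/Em 405/510) after 60 min reagent; AC50 from Hill fits of concentration-response.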

[3] = Cell Viability - LYMP1-003 - Assay at 24 hr (AID 963)
How it was run: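 Human lymphoblastoid LYMP1-003 cells, 2500/well, treated 24 h at 37 C in complete medium. Viability read as intracellular ATP by CellTiter-Glo luminescence after 30 min at room temperature; AC50 from Hill-equation fits of qHTS concentration-response.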

[4] = Cell Viability - LYMP1-003 - Assay at 40 hr (AID 964); note: series mostly up to about 92 µM; nearly all actives have a fitted effect of over 60% in size
How it was run: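 LYMP1-003 human lymphoblastoid cells, 2500/well, preincubated 5 h at 37 C, then treated with compound for 40 h at 37 C. Intracellular ATP read by CellTiter-Glo luminescence after 30 min at room temperature; AC50 from Hill-equation fits.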

[5] = Cell Viability - LYMP2-003 (AID 965);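 note: cells exposed to compounds for 24 h before reading; nearly all actives have a fitted effect of over 50% in size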
How it was run: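 Seed 2500 lymphoblastoid cells/well; incubate 5 hr, 37 C; add compounds; incubate 24 hr, 37 C; add CellTiter-Glo, 30 min RT; read luminescence. AC50 from Hill fit.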

[6] = Cell Viability - LYMP2-004 (AID 966); note: nearly all actives have a fitted effect of over 65% in size
From the text: NIH Chemical Genomics Center [NCGC]
NIH Molecular Libraries Screening Centers Network [MLSCN]
National Institutes of Environmental Health Sciences [NIEHS]
National Toxicology Program [NTP]
We have developed a 1536-well cell-based assay for quantitative high throughput screening (qHTS) against a number of cell lines to determine in vitro cytotoxicity of small molecules. This particular assay uses a human lymphoblastoid cell line (LYMP2-004) purchased from Coriell Institute for Medical Research.
NCGC Assay Protocol Summary:
The CellTiter-Glo luminescent cell viability assay (Promega) is a homogeneous method to measure the number of viable cells in culture. The end point readout of this assay is based on quantitation of intracellular ATP, an indicator of metabolic activity, using the luciferase reaction. […]
Using the CellTiter-Glo luminescent cell viability assay, the amount of cellular ATP was measured in the lymphoblastoid cell line with complete culture medium following compound treatment for 24 hours. […] Library compounds were measured for their ability to cause acute toxicity in the cell line, as reflected by a decrease in intracellular ATP levels, in a concentration-dependent manner. […] AC50 values were determined from concentration-response data modeled with the standard Hill equation. […]
8. Detection; Luminescence; Viewlux plate reader […]

[7] = Cell Viability - LYMP2-005 (AID 967); note: series mostly up to about 92 µM
How it was run: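 Acute cytotoxicity is scored as a concentration-dependent drop in intracellular ATP in human lymphoblastoid LYMP2-005 cells after 24 h compound treatment. ATP is quantified by luciferase luminescence, and AC50 is derived by Hill-equation modelling.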

[8] = Cell Viability - LYMP2-009 (AID 968); note: series mostly up to about 92 µM; nearly all actives have a fitted effect of over 55% in size
[9] = Cell Viability - LYMP2-011 (AID 969); note: nearly all actives have a fitted effect of over 60% in size
How it was run: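 2500 cells/well in complete medium, compound-treated 24 h at 37 C. Viability read as intracellular ATP by CellTiter-Glo luminescence after 30 min at room temperature. AC50 from Hill fits of qHTS concentration-response data.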

[10] = Cell Viability - LYMP2-013 (AID 970); note: series mostly up to about 92 µM; nearly all actives have a fitted effect of over 55% in size
How it was run: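 Human lymphoblastoid LYMP2-013 cells, 2500/well, treated 24 h at 37 C in complete medium; viability as intracellular ATP by CellTiter-Glo luminescence after 30 min. AC50 from Hill fits of qHTS concentration-response.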

Measured: outcome

CC(=O)O[C@@H]1CC(C)=C2[C@H]1[C@H](C)CC[C@H]2/C=C(\C)C(=O)O
inactive: all assays above

Cc1ccc(N)cc1O
inactive: all assays above

Nc1ccccc1N
inactive: [2]

Reference: PubChem BioAssay (NCATS)
